# From PubChem BioAssay (Tox21)
# “And” between values parts separate entries of the source, which are not always exact repeats. Identical values can stand only once. Results filed as inconclusive are left out. A call without a number means that no potency is given here. The source made the active and inactive calls. Unless noted, the call rests on the fitted dose curve; in most records, active means well fitted curve in the direction sought with a large enough effect in the repeat runs; inconclusive means weak or mixed curves; inactive means no such curve, though single readings can be large; an effect the other way counts as inactive or inconclusive.
# Tests used:
# [1] = qHTS assay to identify small molecule agonists of the peroxisome proliferator-activated receptor delta (PPARd) signaling pathway - cell viability counter screen (AID 743211); further: nearly all actives have a fitted effect of over 55% in size; further: potency means the concentration at half of the fitted maximal effect
# Summary of the method: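 Viability of GeneBLAzer PPARd UAS-bla HEK293H cells was assessed after 17 h compound incubation at 37C, using CellTiter-Glo reagent added after the reporter read and luminescence recorded 30 min later.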
# [2] = molecular target: Peroxisome proliferator-activated receptor delta (Homo sapiens) (UniProt Q03181); experiment: qHTS assay to identify small molecule agonists of the peroxisome proliferator-activated receptor delta (PPARd) signaling pathway (AID 743212; calls by dose curve;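 further: HEK293H cells with PPARd UAS beta-lactamase reporter GeneBLAzer system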; further: potency means the concentration at half of the fitted maximal effect)
# Chain of Peroxisome proliferator-activated receptor delta (Homo sapiens) (Q03181 whole entry, looked up): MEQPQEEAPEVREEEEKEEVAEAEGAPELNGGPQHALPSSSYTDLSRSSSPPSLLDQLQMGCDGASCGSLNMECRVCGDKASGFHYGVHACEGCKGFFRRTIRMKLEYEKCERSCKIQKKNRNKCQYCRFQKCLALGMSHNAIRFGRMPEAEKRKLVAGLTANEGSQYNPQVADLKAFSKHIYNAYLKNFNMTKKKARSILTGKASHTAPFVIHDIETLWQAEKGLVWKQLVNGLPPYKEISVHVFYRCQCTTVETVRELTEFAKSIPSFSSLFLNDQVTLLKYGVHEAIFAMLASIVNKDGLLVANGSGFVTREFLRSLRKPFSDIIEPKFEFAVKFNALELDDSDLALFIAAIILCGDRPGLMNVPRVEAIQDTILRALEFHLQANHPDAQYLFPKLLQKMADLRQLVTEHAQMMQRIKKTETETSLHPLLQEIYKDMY
# Summary of the method: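 Beta-lactamase reporter readout: a ratiometric FRET signal from the LiveBLAzer substrate after 2 h at room temperature. Compound exposure at 37 °C in PPARδ-bla HEK293H cells driven by an upstream activator sequence.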
# [3] = qHTS assay to identify small molecule antagonists of the peroxisome proliferator-activated receptor delta (PPARd) signaling pathway - cell viability counter screen (AID 743213); further: nearly all actives have a fitted effect of over 50% in size; further: potency means the concentration at half of the fitted maximal effect
# Summary of the method: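 In this counter screen, HEK293H cells carrying a UAS-beta-lactamase reporter are co-treated with test compounds and 300 nM L165041 (final) for 17 h at 37 C; cell viability is quantified by CellTiter-Glo luminescence.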
# [4] = molecular target: Peroxisome proliferator-activated receptor delta (Homo sapiens) (UniProt Q03181); experiment: qHTS assay to identify small molecule antagonists of the peroxisome proliferator-activated receptor delta (PPARd) signaling pathway (AID 743215; active means well fitted inhibition curve with a large enough effect in the signal ratio in the repeat runs, not every such curve was filed as active; the % refers to the signal ratio;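 further: cells stimulated with agonist L165041 at 300 nM final during compound exposure; series mostly up to about 62 µM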)
# Summary of the method: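 Agonist L165041 (300 nM final) added with compound to PPARd-bla HEK293H UAS-bla reporter cells; 17 h incubation at 37 C. Read-out: LiveBLAzer FRET substrate, 2 h at room temperature, fluorescence intensity.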
# [5] = qHTS assay to identify small molecule agonists of the farnesoid-X-receptor (FXR) signaling pathway - cell viability counter screen (AID 743218); further: nearly all actives have a fitted effect of over 45% in size
# Summary of the method: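 Viability counter screen in the same wells: CellTiter-Glo luminescence, 30 min room-temperature incubation, measured after the beta-lactamase read. Cells were GeneBLAzer FXR-UAS-bla HEK 293T, compound-treated 16 h at 37C.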
# [6] = qHTS assay to identify small molecule antagonists of the farnesoid-X-receptor (FXR) signaling pathway - cell viability counter screen (AID 743221; active means well fitted cell-killing curve with a large enough effect in the repeat runs, not every such curve was filed as active; further: nearly all actives have a fitted effect of over 50% in size; further: potency means the concentration at half of the fitted maximal effect)
# Summary of the method: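 Quantitative HTS of the Tox21 10K library run in parallel with the beta-lactamase reporter read. HEK 293T cells carrying a UAS-driven bla reporter got compound and 50 uM CDCA (final) for 16 h; ATP-based luminescence followed.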
# [7] = molecular target: Vitamin D3 receptor (Homo sapiens) (UniProt P11473); experiment: qHTS assay to identify small molecule agonists of the vitamin D receptor (VDR) signaling pathway (AID 743222; calls by dose curve; further: potency means the concentration at half of the fitted maximal effect)
# Chain of Vitamin D3 receptor (Homo sapiens) (P11473 whole entry, looked up): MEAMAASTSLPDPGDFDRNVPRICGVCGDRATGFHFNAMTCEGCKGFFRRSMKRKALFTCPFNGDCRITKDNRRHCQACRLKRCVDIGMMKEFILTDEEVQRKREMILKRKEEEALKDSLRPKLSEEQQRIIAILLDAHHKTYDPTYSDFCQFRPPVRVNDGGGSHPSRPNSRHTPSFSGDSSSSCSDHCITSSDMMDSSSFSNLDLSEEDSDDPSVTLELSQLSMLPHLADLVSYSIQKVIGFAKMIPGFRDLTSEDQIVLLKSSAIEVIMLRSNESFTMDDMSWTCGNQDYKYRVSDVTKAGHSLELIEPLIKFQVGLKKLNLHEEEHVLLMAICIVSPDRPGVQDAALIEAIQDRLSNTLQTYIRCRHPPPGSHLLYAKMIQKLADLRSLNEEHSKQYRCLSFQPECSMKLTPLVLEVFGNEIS
# Summary of the method: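 Agonist mode, beta-lactamase reporter: fluorescence from LiveBLAzer B/G FRET substrate (2 h, room temperature) read after 16 h compound treatment at 37 C of VDR-bla cells, which were pre-incubated 4 h after seeding.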
# [8] = molecular target: Vitamin D3 receptor (Homo sapiens) (UniProt P11473); experiment: qHTS assay to identify small molecule antagonists of the vitamin D receptor (VDR) signaling pathway (AID 743223; active means well fitted inhibition curve with a large enough effect in the signal ratio in the repeat runs, not every such curve was filed as active; the % refers to the signal ratio; further: potency means the concentration at half of the fitted maximal effect)
# Summary of the method: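 Fluorescence from LiveBLAzer B/G FRET substrate, read after 2 h at room temperature, reflects beta-lactamase reporter activity in VDR-bla cells treated 16 h at 37C with compounds and agonist 1alpha,25-dihydroxyvitamin D3 (3 nM final).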
# [9] = molecular target: Bile acid receptor (Homo sapiens) (UniProt Q96RI1); experiment: qHTS assay to identify small molecule antagonists of the farnesoid-X-receptor (FXR) signaling pathway (AID 743217; active means well fitted inhibition curve with a large enough effect in the signal ratio in the repeat runs, not every such curve was filed as active; the % refers to the signal ratio)
# Chain of Bile acid receptor (Homo sapiens) (Q96RI1 whole entry, looked up): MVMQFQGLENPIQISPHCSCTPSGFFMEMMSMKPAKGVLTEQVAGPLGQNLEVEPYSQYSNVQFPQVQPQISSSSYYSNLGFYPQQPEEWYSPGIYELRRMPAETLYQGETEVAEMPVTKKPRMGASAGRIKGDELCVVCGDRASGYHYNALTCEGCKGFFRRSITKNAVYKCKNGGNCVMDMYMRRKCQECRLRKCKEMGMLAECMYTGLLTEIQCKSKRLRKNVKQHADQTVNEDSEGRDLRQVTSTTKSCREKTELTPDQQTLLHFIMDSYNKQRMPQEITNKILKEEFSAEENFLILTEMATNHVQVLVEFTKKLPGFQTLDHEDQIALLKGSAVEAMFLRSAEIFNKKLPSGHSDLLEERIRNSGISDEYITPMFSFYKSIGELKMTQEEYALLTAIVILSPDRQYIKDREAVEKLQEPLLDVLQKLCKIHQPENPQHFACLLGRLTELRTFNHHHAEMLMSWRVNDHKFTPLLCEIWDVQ
# Summary of the method: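 Antagonist mode: chenodeoxycholic acid at 50 uM final stimulates a UAS-driven beta-lactamase reporter in HEK 293T FXR-bla cells during 16 h, 37C compound exposure. Read-out is FRET substrate fluorescence after 2 h at room temperature.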
# [10] = molecular target: Bile acid receptor (Homo sapiens) (UniProt Q96RI1); experiment: qHTS assay to identify small molecule agonists of the farnesoid-X-receptor (FXR) signaling pathway (AID 743220; active means well fitted activation curve with a large enough effect in the signal ratio in the repeat runs, not every such curve was filed as active; the % refers to the signal ratio)
# Summary of the method: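 FXR-UAS-bla HEK 293T cells carrying a UAS-driven beta-lactamase reporter were plated for 5 h at 37C/5% CO2, then exposed to DMSO-dissolved Tox21 10K compounds for 16 h at 37C. A LiveBLAzer B/G FRET substrate was loaded for 2 h at room temperature before fluorescence reading.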
SMILES,Potency [1],Potency [2],Potency [3],Potency [4],Potency [5],Potency [6],Potency [7],Potency [8],Potency [9],Potency [10]
CNC(=O)Oc1cc(C)cc(C(C)C)c1,inactive,inactive,inactive,inactive,inactive,inactive,inactive,inactive,–,–
C[N+]1(C)[C@@H]2CC[C@H]1CC(OC(=O)C(CO)c1ccccc1)C2 (some centres undefined),inactive,inactive,inactive,–,inactive,inactive,–,–,–,–
Cc1c([N+](=O)[O-])c(C)c([N+](=O)[O-])c(C(C)(C)C)c1[N+](=O)[O-],inactive,inactive,inactive,inactive,–,–,inactive,inactive,–,–
CN=C=O,inactive,inactive,inactive,–,inactive,inactive,–,–,–,–
Cc1ccn2nc(S(=O)(=O)Nc3c(F)cccc3F)nc2n1,inactive,inactive,inactive,–,inactive,inactive,inactive,inactive,inactive,inactive
CC(C)=CC1C(C(=O)OC(C#N)c2cccc(Oc3ccccc3)c2)C1(C)C (centres undefined),inactive,inactive,inactive,inactive,inactive,inactive,–,–,inactive,inactive
O=C(Cl)c1ccccc1F,inactive,inactive,inactive,inactive,inactive,inactive,inactive,inactive,inactive,inactive
CC(C)C(Br)C(=O)NC(N)=O (centres undefined),inactive,inactive,inactive,–,inactive,inactive,inactive,inactive,inactive,inactive
Clc1ccc(C2(Cn3cncn3)OCCO2)c(Cl)c1,inactive,inactive,inactive,inactive,inactive,inactive,–,–,–,–
BrCC(Br)(Br)Br,inactive,inactive,inactive,–,inactive,inactive,inactive,inactive,–,inactive
COc1ccc(Cc2nccc3cc(OC)c(OC)cc23)cc1OC,inactive,inactive,inactive,–,inactive,inactive,–,–,–,–
CCCCON=O,inactive,inactive,inactive,inactive,inactive,inactive,inactive,inactive,–,–
CC(=O)C(Cl)C(=O)N(C)C (centres undefined),inactive,inactive,–,inactive,inactive,inactive,inactive,inactive,–,–
CC(Cc1ccc(O)cc1)NCC(O)c1cc(O)cc(O)c1 (centres undefined),inactive,inactive,–,inactive,–,inactive,inactive,–,inactive,inactive
CCN(CC)Cc1nccn1-c1ccc([N+](=O)[O-])cc1C(=O)c1ccccc1Cl,inactive,inactive,–,–,inactive,inactive,inactive,inactive,–,–
[O-][Cl+3]([O-])([O-])O,inactive,inactive,–,–,–,inactive,–,–,–,–
COCCC#N,inactive,inactive,inactive,–,inactive,inactive,inactive,inactive,–,–
Cc1cccc(Cc2cnc[nH]2)c1C,inactive,inactive,–,–,inactive,inactive,–,inactive,–,–
CNC(=O)CSP(=O)(OC)OC,inactive,inactive,–,–,inactive,inactive,–,–,inactive,inactive
COc1c2c(cc3c1OCO3)CCN(C)C2,inactive,inactive,–,inactive,inactive,inactive,–,inactive,–,–
c1csc(-c2ccc(-c3cccs3)s2)c1,inactive,43.6 µM (active),–,–,inactive,inactive,24.5 µM (active),–,inactive,–
O=C(Nc1ccc(F)cc1F)c1cccnc1Oc1cccc(C(F)(F)F)c1,inactive,inactive,–,inactive,inactive,inactive,inactive,inactive,–,inactive
CC(C)N(C(=O)SC/C(Cl)=C/Cl)C(C)C,inactive,inactive,–,inactive,inactive,inactive,inactive,inactive,inactive,inactive
c1ccc(N=NNc2ccccc2)cc1,56.8 µM (active),inactive,–,–,inactive,inactive,–,–,–,–
O=C(NC(=O)c1ccccc1Cl)Nc1ccc(OC(F)(F)F)cc1,inactive,inactive,–,inactive,inactive,inactive,inactive,inactive,–,inactive
CC1CN1 (centres undefined),inactive,inactive,–,inactive,inactive,inactive,–,–,–,–
CCOC(=O)Cc1ccccc1,inactive,inactive,–,inactive,inactive,inactive,inactive,inactive,inactive,inactive
COP(=S)(NC(C)C)Oc1ccc(C)cc1[N+](=O)[O-] (centres undefined),inactive,inactive,–,inactive,inactive,inactive,inactive,inactive,inactive,inactive
O=C1C2(Cl)C3(Cl)C4(Cl)C(Cl)(Cl)C5(Cl)C3(Cl)C1(Cl)C5(Cl)C24Cl (centres undefined),48.2 µM (active) and 46.9 µM (active),inactive,54 µM (active),–,–,54 µM (active),inactive,54 µM (active),–,inactive
